Source: the supplement of paper PMC11732987, “Enantioselective OTUD7B fragment discovery through chemoproteomics screening and high-throughput optimisation” (Communications Chemistry, 2025)

Experiments:
Test in all cases: log2 ratio of Biotin-Ahx-Ub-VS probe labelling (fragment/DMSO); higher = less target engagement (more negative = stronger competition), active = hit call of the paper (q ≤ 0.05, log2 ratio ≤ -1)
Details in all cases: compound concentration: 200 uM; treatment time: 3 h
USP42 = target: T1, USP42 (UniProt Q9H9J4)
T1 sequence (whole entry): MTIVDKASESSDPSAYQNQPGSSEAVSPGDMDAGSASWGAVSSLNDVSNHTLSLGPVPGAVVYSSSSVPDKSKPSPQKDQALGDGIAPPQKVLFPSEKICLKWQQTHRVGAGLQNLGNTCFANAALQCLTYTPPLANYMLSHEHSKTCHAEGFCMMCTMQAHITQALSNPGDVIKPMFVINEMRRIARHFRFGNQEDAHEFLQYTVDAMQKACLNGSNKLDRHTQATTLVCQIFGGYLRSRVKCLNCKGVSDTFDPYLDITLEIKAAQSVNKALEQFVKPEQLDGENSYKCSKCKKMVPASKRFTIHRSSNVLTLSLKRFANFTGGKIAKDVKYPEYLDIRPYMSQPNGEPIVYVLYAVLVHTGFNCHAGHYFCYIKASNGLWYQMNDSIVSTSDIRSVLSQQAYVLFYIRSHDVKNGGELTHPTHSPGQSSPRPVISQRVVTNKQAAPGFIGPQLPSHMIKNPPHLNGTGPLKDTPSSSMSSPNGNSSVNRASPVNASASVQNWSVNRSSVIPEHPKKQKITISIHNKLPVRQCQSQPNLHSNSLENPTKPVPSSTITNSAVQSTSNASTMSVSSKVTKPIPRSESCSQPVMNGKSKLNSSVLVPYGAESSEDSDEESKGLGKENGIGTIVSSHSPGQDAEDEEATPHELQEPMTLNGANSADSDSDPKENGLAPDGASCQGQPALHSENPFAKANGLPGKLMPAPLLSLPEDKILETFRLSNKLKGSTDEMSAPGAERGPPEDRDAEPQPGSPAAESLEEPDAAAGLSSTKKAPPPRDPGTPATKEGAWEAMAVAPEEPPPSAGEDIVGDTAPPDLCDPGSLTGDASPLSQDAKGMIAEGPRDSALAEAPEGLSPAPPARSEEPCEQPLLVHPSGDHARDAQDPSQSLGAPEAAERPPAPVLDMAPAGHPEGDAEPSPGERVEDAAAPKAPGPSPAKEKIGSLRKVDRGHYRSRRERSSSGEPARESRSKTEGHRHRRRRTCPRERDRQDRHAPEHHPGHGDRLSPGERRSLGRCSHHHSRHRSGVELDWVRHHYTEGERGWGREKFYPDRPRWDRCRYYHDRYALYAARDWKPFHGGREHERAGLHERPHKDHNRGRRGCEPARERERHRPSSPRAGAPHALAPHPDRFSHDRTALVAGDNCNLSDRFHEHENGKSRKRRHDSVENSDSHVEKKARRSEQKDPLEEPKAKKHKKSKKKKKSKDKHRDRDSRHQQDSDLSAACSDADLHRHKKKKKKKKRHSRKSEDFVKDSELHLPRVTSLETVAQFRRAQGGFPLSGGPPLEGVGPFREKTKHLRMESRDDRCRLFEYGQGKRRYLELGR
Outline: (§1)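 The table lists average log2 ratios of fragment over vehicle, from an unpaired t-test on global-median-normalised Spectronaut label-free quantities. Proteins with ≥2 unique peptides were used. Samples were HEK293T lysate (495 µg) treated in triplicate with fragment at 200 µM or vehicle for 3 h, then with Biotin-Ahx-Ub-VS (0.5 µM final) for 1 h, with labelled DUBs NeutrAvidin-enriched and run by diaPASEF LC-MS/MS.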

USP46 = USP46 (UniProt P62068)
Outline: as §1

USP47 = target: T2, USP47 (UniProt Q96K76)
T2 sequence (whole entry): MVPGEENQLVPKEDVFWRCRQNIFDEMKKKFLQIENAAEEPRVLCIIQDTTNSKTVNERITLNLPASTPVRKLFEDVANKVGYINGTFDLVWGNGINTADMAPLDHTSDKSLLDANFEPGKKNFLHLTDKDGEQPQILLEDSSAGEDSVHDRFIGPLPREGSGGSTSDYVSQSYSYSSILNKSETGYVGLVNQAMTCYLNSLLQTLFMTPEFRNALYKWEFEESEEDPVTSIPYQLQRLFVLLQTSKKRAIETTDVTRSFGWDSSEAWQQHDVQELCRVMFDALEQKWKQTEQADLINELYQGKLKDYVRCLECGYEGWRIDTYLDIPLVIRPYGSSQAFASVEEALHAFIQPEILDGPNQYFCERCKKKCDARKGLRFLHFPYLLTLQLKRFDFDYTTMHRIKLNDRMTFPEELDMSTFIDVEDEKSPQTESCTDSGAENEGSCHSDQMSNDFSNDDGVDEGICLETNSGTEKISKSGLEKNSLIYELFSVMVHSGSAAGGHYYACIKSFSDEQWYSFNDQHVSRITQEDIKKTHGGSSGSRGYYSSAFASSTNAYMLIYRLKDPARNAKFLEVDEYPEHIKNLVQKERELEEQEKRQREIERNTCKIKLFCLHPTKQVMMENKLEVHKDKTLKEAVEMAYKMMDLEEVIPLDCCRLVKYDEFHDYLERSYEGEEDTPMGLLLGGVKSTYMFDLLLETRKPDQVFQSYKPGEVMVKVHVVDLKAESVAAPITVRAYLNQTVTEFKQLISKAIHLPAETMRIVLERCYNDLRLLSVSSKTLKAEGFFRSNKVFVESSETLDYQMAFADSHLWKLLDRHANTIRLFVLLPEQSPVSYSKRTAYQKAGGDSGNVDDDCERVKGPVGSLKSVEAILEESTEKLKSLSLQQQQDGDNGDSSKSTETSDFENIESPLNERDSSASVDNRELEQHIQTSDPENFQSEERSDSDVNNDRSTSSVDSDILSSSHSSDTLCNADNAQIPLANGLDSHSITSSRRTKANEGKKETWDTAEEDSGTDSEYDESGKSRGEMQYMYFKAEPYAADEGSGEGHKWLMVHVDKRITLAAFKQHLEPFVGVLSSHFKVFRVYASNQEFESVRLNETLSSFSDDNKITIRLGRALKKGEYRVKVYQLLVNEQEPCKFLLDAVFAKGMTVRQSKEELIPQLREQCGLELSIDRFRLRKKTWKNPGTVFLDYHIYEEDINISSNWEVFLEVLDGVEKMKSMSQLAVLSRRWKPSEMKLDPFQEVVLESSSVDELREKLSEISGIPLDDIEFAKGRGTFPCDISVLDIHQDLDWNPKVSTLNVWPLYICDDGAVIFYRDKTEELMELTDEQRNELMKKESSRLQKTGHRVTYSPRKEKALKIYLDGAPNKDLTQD
Outline: as §1

USP48 = target: T3, USP48 (UniProt Q86UV5)
T3 sequence (whole entry): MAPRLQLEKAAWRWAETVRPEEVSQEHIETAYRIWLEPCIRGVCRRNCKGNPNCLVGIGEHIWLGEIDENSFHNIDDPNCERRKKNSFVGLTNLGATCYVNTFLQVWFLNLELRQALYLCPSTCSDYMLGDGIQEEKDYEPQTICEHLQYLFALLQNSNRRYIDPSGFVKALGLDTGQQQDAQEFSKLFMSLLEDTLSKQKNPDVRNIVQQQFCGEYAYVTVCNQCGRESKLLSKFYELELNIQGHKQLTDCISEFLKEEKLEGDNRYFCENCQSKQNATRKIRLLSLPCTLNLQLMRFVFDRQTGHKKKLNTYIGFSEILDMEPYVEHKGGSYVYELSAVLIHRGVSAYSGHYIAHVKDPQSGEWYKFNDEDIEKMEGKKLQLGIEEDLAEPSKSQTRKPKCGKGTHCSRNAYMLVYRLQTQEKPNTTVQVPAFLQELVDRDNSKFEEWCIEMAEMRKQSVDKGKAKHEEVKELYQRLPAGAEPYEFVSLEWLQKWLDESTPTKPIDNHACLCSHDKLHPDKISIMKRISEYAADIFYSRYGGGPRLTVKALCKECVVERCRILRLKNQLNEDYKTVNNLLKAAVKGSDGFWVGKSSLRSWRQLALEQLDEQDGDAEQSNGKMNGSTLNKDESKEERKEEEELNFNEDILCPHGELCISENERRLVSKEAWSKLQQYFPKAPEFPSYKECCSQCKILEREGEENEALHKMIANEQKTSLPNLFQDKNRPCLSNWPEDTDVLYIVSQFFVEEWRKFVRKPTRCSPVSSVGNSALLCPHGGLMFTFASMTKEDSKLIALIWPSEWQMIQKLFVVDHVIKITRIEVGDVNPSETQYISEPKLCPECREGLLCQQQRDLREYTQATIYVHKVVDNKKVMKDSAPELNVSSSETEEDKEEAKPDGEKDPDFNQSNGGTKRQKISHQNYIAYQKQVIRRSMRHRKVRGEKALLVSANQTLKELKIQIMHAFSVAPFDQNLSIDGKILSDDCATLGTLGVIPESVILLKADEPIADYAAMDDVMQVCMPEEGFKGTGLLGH
Outline: as §1

USP5 = target: T4, USP5 (UniProt P45974)
T4 sequence (whole entry): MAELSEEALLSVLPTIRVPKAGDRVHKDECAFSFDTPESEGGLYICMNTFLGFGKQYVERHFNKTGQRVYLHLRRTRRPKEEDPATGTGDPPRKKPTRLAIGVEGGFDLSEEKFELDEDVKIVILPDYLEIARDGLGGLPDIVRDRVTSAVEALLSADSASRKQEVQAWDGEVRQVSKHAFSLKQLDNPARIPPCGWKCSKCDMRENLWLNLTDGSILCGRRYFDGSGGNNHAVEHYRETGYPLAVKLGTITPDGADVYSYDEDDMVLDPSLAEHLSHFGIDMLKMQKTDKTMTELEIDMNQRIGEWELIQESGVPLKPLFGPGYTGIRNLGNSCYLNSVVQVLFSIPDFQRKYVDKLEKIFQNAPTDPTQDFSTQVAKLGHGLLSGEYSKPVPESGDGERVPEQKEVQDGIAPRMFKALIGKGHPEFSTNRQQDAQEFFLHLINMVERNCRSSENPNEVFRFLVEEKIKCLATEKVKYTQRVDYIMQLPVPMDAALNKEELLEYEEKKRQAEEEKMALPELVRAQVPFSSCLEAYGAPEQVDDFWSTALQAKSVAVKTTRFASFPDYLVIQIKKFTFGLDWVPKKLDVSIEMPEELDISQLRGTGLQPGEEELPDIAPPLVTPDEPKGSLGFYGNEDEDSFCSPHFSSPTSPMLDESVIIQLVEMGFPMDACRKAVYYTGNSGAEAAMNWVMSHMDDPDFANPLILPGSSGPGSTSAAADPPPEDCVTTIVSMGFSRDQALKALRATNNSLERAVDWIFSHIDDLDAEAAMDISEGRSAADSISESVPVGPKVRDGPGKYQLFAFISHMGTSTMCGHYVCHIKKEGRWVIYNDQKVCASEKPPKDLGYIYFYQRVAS
Outline: as §1

USP54 = USP54 (UniProt Q70EL1)
Outline: as §1

USP7 = USP7 (UniProt Q93009)
Outline: as §1

USP8 = target: T5, USP8 (UniProt P40818)
T5 sequence (whole entry): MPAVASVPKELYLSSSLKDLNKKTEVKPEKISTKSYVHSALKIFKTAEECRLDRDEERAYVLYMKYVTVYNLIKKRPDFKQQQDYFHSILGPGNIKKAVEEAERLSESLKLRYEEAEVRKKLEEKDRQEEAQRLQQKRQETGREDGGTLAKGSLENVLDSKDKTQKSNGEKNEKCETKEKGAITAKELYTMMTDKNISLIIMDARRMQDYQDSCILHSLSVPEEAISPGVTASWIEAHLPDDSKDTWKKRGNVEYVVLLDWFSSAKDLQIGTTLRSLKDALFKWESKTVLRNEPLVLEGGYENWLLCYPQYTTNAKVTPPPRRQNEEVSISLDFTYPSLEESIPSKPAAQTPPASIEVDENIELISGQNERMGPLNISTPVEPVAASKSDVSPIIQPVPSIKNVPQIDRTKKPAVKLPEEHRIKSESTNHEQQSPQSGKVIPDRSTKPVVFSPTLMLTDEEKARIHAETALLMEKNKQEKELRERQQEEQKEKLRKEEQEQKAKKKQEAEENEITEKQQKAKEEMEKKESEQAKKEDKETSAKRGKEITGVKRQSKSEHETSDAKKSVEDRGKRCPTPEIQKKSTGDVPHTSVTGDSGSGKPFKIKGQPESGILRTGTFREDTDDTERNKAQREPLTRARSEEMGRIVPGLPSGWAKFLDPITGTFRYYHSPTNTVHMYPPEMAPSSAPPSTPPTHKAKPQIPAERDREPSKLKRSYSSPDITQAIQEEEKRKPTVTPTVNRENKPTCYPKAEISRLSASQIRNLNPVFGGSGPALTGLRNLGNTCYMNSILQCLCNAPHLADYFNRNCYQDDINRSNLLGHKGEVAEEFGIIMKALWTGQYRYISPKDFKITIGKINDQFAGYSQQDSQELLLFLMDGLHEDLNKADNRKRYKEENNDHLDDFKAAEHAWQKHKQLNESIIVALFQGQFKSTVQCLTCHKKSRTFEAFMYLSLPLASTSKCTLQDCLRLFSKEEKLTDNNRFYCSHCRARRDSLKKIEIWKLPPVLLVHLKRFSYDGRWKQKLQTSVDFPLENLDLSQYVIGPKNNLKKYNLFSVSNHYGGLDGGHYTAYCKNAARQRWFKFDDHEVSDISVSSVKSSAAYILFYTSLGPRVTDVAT
Outline: as §1

USP9X = USP9X (UniProt Q93008)
Outline: as §1

UniProt O00487 = target: UniProt O00487
Outline: as §1

Measured: log2 ratio of Biotin-Ahx-Ub-VS probe labelling

USP9X, sequence (Q93008 whole entry): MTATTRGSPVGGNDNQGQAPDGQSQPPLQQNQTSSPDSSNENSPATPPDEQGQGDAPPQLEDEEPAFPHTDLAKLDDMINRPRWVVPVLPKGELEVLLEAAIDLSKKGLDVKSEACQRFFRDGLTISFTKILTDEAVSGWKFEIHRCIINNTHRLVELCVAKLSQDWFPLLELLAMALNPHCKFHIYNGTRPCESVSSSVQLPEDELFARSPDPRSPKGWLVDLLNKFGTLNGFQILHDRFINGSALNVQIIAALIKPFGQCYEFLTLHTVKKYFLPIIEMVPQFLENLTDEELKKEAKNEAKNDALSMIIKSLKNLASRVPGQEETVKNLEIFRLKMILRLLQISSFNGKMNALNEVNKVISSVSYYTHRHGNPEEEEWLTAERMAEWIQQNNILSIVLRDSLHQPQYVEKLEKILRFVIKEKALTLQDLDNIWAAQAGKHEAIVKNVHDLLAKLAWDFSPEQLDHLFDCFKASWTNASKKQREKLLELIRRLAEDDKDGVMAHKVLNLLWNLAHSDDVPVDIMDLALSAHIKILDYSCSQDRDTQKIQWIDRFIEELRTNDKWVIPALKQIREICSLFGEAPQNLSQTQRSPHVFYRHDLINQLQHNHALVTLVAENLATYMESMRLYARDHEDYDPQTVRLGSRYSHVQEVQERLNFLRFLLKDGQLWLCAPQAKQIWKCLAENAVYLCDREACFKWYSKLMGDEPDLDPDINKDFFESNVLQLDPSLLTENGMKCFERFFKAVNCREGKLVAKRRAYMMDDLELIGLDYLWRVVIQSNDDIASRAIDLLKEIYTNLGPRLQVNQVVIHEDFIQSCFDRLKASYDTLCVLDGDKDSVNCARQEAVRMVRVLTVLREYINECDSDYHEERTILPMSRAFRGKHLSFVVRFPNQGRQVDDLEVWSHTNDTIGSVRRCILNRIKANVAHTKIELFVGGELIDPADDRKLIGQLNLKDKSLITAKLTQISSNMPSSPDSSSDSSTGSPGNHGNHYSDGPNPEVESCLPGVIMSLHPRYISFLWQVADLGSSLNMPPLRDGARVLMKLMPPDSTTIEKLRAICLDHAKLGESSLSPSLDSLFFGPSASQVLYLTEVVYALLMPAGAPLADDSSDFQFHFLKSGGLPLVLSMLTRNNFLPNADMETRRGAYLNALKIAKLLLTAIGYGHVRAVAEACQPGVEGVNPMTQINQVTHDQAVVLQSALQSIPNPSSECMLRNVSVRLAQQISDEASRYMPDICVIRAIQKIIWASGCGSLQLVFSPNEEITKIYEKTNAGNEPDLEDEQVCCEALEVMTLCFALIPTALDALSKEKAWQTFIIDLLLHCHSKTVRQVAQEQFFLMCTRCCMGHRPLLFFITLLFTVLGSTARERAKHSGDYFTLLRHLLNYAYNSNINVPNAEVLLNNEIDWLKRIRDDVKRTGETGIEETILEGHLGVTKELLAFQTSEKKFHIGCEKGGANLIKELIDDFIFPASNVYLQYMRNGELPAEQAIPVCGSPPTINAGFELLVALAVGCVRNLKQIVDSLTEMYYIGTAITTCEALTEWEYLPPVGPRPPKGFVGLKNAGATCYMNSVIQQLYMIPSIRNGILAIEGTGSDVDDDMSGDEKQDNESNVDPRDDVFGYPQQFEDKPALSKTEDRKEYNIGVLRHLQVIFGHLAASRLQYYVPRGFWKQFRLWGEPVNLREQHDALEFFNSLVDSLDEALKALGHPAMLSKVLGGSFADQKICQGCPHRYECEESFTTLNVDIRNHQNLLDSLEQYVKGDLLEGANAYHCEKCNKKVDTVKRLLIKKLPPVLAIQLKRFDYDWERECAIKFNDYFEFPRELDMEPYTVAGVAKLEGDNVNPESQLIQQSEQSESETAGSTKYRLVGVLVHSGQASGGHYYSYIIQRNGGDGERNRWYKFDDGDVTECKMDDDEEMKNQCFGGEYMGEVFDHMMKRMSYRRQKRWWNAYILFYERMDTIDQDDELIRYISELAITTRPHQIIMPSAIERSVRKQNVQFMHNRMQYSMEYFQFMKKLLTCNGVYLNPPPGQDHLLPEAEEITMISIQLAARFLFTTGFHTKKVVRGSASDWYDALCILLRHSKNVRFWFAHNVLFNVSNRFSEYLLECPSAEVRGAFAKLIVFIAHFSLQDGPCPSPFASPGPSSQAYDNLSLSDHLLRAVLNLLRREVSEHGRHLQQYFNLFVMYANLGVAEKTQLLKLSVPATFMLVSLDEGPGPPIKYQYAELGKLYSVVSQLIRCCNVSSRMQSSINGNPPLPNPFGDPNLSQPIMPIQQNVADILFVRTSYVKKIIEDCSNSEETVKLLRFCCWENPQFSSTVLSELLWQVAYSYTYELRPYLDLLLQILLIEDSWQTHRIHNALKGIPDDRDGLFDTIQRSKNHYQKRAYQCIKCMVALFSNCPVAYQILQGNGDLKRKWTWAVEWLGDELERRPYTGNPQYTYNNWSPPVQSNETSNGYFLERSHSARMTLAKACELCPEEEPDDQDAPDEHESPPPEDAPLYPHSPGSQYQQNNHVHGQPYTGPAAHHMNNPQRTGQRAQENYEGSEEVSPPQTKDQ
USP46, sequence (P62068 whole entry): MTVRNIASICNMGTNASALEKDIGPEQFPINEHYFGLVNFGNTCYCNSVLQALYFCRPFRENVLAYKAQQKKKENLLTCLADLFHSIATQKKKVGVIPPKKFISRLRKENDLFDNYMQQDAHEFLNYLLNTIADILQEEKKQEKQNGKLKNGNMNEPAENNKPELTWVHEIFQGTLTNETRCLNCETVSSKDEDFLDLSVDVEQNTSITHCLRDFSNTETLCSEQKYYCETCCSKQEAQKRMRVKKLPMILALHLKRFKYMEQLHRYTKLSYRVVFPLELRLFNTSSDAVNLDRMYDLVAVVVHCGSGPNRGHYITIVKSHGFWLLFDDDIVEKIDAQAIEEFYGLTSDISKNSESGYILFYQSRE
USP54, sequence (Q70EL1 whole entry): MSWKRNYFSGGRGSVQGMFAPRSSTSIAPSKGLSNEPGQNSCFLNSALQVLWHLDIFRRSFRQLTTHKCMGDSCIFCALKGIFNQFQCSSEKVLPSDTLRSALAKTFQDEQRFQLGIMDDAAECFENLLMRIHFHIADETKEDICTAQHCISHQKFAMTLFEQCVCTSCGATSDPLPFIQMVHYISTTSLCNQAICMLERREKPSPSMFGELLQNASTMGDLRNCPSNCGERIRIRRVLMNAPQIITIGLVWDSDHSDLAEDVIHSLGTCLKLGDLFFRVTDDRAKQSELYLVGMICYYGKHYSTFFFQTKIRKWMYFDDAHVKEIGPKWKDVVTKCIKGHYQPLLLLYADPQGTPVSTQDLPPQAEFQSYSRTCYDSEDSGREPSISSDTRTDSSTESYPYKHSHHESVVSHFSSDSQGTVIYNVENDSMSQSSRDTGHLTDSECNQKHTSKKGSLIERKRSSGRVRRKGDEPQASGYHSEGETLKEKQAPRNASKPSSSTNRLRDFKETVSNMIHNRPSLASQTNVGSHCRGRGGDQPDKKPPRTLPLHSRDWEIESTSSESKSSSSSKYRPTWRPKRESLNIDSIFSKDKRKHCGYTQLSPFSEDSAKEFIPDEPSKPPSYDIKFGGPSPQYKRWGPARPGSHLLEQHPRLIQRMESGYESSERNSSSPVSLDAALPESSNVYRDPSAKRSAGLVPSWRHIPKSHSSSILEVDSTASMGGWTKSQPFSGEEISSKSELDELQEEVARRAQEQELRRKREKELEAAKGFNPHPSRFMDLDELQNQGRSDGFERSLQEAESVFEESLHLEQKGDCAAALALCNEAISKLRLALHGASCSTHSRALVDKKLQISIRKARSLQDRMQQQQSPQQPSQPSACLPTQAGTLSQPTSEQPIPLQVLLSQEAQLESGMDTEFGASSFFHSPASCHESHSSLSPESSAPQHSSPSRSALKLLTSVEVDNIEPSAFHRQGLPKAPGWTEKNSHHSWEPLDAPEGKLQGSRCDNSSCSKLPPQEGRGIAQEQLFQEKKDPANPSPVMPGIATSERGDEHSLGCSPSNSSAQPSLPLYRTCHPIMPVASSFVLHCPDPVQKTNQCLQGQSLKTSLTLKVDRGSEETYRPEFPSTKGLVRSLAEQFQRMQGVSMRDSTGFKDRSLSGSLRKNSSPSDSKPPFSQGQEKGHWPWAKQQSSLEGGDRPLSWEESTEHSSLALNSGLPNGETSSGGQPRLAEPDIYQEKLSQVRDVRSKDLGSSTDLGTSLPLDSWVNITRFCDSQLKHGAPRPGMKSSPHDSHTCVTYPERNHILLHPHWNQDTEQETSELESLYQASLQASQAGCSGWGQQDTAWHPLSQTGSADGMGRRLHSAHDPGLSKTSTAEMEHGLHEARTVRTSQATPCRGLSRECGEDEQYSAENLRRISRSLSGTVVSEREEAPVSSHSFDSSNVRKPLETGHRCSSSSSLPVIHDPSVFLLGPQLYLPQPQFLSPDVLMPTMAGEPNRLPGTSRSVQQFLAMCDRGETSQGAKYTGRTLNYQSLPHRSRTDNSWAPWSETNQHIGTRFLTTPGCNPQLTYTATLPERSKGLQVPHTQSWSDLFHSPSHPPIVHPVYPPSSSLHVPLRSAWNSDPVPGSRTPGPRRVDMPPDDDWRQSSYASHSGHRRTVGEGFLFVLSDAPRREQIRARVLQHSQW
UniProt O00487, sequence (O00487 whole entry): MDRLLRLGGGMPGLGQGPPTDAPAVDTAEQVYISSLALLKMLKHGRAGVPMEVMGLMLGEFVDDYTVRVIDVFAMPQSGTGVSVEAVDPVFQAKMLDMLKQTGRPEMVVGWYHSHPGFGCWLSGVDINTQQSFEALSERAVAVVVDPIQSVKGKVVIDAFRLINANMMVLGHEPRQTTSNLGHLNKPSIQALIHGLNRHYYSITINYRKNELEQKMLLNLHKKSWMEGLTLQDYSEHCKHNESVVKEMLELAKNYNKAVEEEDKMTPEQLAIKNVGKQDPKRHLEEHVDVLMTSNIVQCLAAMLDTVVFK

Cc1ccccc1CN(C)C(=O)CCl
active: USP7 -1.57
inactive: USP42 -0.263 | USP46 -0.653 | USP47 -1 | USP48 -0.83 | USP5 -0.152 | USP54 1.1 | USP8 -0.825 | USP9X -0.836 | UniProt O00487 -0.14
